Compound activity (PubChem)
RGS4-Gao reg: modulators of RGS4 binding to Galphao, primary screen, biochemical, multiplexed bead flow cytometry; binding response (% of control), % at 10 µM; AID 1415, 2008; Guanine nucleotide-binding protein G(o) subunit alpha (Homo sapiens), P09471; hit rate 0.33% among 220,000; actives lie on both sides; in the data active = binding response below about 49% or above about 150%; inactive = in between;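 also: fluorescent Galphao activated with aluminum fluoride binding bead-coupled RGS4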
Target sequence (P09471 whole entry, looked up): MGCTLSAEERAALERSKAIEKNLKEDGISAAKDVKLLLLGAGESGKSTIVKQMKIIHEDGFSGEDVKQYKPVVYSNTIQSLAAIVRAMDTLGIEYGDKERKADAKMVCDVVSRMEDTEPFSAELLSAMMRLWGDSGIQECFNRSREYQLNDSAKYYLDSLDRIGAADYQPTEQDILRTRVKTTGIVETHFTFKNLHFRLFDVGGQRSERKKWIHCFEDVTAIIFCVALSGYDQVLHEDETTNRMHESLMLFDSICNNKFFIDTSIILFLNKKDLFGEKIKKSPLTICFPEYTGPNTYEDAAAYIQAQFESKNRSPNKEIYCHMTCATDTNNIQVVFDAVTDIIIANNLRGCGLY
RGS7-Gao: RGS7-Galphao binding modulators, primary screen, biochemical, multiplexed bead flow cytometry; Guanine nucleotide-binding protein G(o) subunit alpha (Homo sapiens), P09471; actives lie on both sides; binding response (% of control), % at 10 µM; hit rate 0.35% among 220,000; AID 1439, 2008; in the data active = binding response below about 49% or above about 150%; inconclusive = no clear call, values can overlap the other calls; inactive = in between;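 also: fluorescent Galphao held in activated GDP-AlF4 state binding bead-coupled RGS7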
RGS16-Gao: modulators of RGS16 binding to Galphao, primary screen, biochemical, human proteins, multiplexed bead flow cytometry | hit rate 0.38% among 220,000 | Regulator of G-protein signaling 16 (Homo sapiens) + Guanine nucleotide-binding protein … | AID 1441, 2008 | bead-based flow cytometry RGS16-Galphao binding, fluorescence; actives lie on both sides | binding response (% of control), % at 10 µM;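 also: Galphao activated by GDP with aluminum fluoride before binding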
Target sequence (O15492 whole entry, looked up): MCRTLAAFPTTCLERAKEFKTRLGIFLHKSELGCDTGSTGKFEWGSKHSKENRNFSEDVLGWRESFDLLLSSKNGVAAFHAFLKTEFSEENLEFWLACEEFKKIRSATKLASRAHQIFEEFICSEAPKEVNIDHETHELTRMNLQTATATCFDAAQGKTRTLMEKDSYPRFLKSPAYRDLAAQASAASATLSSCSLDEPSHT
Target sequence (P09471 whole entry, looked up): as the sequence (P09471 whole entry, looked up) above
GSH fluor: compound fluorescence on glutathione beads, profiling panel, artefact control, biophysical, 488/530 nm, flow cytometry | GSH beads flow cytometry, compound fluorescence 488/530 nm; hits give high values | fluorescence (KMESF) at 10 µM | hit rate 0.25% among 190,000 | AID 1776, 2009; in the data active = fluorescence above about 89;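 also: glutathione beads carrying GST-tagged Bcl family fusion proteins plus one bare bead set; values are compound well signal with DMSO vehicle wells as background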
RGS8-Gao reg: RGS8-Galphao binding modulators, primary screen, biochemical, multiplexed bead flow cytometry; Guanine nucleotide-binding protein G(o) subunit alpha (Homo sapiens), P09471; actives lie on both sides; response (percent of control binding), % at 10 µM; hit rate 0.34% among 220,000; AID 1423, 2008; in the data active = response below about 60% or above about 140%; inactive = in between;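 also: Galphao activated as the GDP aluminium fluoride complex binding bead-coupled RGS8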
Avidin bead fluor: green autofluorescence of compounds with avidin beads – biophysical, 488/530 nm, flow cytometry, artefact control, profiling panel; compound fluorescence 488/530 nm; hits give high values; fluorescence (KMESF) at 10 µM; hit rate 0.38% among 220,000; AID 1775, 2009; in the data active = fluorescence above about 47
RGS-Gao: modulators of RGS–Galpha-o binding, primary screen, biochemical, multiplexed beads, flow cytometry, RGS4/7/8/16/19; shares compounds with RGS16-Gao; multiplexed bead flow cytometry; RGS4–Galpha-o binding response, % at 10 µM; hit rate 99% among 1,600; AID 1504, 2009;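 also: fluorescently labeled Galpha-o bound to GDP with aluminium fluoride binding biotinylated RGS beads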
Biotin-avidin: disruption of biotin probe capture by avidin, counter-screen for RGS protein interaction modulators, biochemical, flow cytometry, bead-based | 1,700 tested, under 10 active | inhibition, % at 10 µM | streptavidin beads, fluorescein-biotin binding | shares compounds with RGS16-Gao | AID 1783, 2009;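 active = inhibition above 50%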;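 also: median green fluorescence of gated singlet beads compared with DMSO control wells; 0% = DMSO wells and 100% = complete loss of bead fluorescence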
RGS8-Gao confirm: RGS8-Galphao binding modulators, confirmation, biochemical, multiplexed bead flow cytometry, single concentration | bead-based flow cytometry RGS8-Galphao binding, fluorescence; actives lie on both sides | hit rate 3% among 1,700 | shares compounds with RGS16-Gao | binding response (% of control), % at 10 µM; in the data active = binding response below about 72% or above about 130%; inactive = in between;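 also: Galphao activated as GDP AlF4 complex before binding bead RGS8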
RGS7-Gao confirm: RGS7-Galphao binding modulators, confirmation, biochemical, multiplexed bead flow cytometry, single concentration | shares compounds with RGS16-Gao | bead-based flow cytometry RGS7-Galphao binding; actives lie on both sides | response (percent of control binding), % at 10 µM | hit rate 7.8% among 1,700 | AID 1837, 2009; in the data active = response below about 75% or above about 130%; inactive = in between;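 also: fluorescent Galphao activated with GDP and aluminum fluoride binding bead-coupled RGS7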
RGS16-Gao conf: modulators of RGS16-Galphao protein binding, confirmation, biochemical, single concentration, multiplexed bead flow cytometry. shares compounds with RGS16-Gao. bead-based flow cytometry; actives lie on both sides. response (% of control binding), % at 10 µM. hit rate 4% among 1,700; in the data active = response below about 74% or above about 130%; inactive = in between;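 also: Galphao activated as the GDP aluminium fluoride complex binding bead-coupled RGS16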
RGS4-Gao confirm: modulators of RGS4-Galphao protein binding, confirmation, biochemical, single concentration, multiplexed bead flow cytometry | shares compounds with RGS16-Gao | actives lie on both sides | binding response (% of control), % at 10 µM | hit rate 4% among 1,700; in the data active = binding response below about 74% or above about 130%; inactive = in between
RGS19-Gao conf: regulators of RGS19-Galphao binding, confirmation, biochemical, single point, multiplexed bead flow cytometry; shares compounds with RGS16-Gao; bead-based flow cytometry RGS19-Galphao binding; actives lie on both sides; response (percent of control binding), % at 10 µM; hit rate 5% among 1,700; AID 1841, 2009; in the data active = response below about 50% or above about 160%; inactive = in between;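 also: 100% = no compound control and 0% = blank background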
* hit, by the source's call; ? = inconclusive; / = no result given; [ ] = dose if it differs, or a comment. Compounds with a hit are over-represented: about 1.2% of the library has one in this group of screens. Unless noted, no rule for the calls is given here.

SMILES | RGS4-Gao reg | RGS7-Gao | RGS16-Gao | GSH fluor | RGS8-Gao reg | Avidin bead fluor | Biotin-avidin | RGS8-Gao confirm | RGS7-Gao confirm | RGS16-Gao conf | RGS4-Gao confirm | RGS19-Gao conf | others
CC(C)CC(NC(=O)C(CC(C)C)NC(=O)OC(C)(C)C)C(N)=O (configuration not stated) | 114 | 107 | 105 | 44 | 101 | 26 | / | / | / | / | / | /
O=C(NC(=O)N1CCCC1)c1csnn1 | 94 | ? | 99 | / | 96 | 9 | / | / | / | / | / | /
Cc1ccc2[nH]cc(CCNC(=O)Nc3ccccc3)c2c1 | / | / | / | 46 | / | / | 0 | 104 | 107 | 105 | 102 | 97
COc1ccc(NC(=S)NCCc2ccc(F)cc2)c(OC)c1 | 88 | 92 | 19* | 9 | 66 | 2 | -1 | 100 | 99 | 98 | 100 | 95 | RGS-Gao=88*
O=C(O)/C=C\c1ccccc1Oc1ccc(F)cc1 | 127 | 167*[activator] | 101 | 70 | 100 | 89* | 1 | 103 | 86 | 98 | 97 | 98 | RGS-Gao=127*
Cc1ccc(NC2(c3nnnn3-c3c(C)cccc3C)CCCCC2)cc1 | 116 | 112 | 281*[activator] | 4 | 135 | 13 | -1 | 98 | 93 | 99 | 97 | 99 | RGS-Gao=116*
CC(=O)Nc1nc(C)c(CCCOc2ccc([N+](=O)[O-])cc2)c(=O)[nH]1 | 153*[activator] | ? | 128 | / | 103 | 47* | 1 | 103 | 108 | 107 | 105 | 95
CC(=O)c1cccc(NC(=O)NCc2cccnc2)c1 | / | / | / | 38 | / | / | -1 | 100 | 98 | 98 | 99 | 96
CCc1cccc(NC(=O)c2ccc(CNc3c(N4CCCC4)c(=O)c3=O)cc2)c1 | 111 | ? | 111 | / | 109 | 5 | / | / | / | / | / | /
Cc1ccc(-n2c(SCC(=O)NCCN3C(=O)CSC3=O)nnc2-c2ccccc2)cc1 | 90 | 87 | 18* | 5 | 78 | 8 | 0 | 100 | 103 | 100 | 102 | 94 | RGS-Gao=90*
CCCC(N)CCCCCC(=O)O (configuration not stated) | 129 | 120 | 333*[activator] | 25 | 123 | 14 | -2 | 99 | 98 | 98 | 101 | 93 | RGS-Gao=129*
Cc1ncc([N+](=O)[O-])n1CC(=O)Nc1ccc2c(c1)OCO2 | 98 | ? | 103 | 25 | 101 | 9 | / | / | / | / | / | /
O=C(Nc1ccc2c(c1)OCO2)N1CCN(c2cccc(C(F)(F)F)c2)CC1 | 47* | 68 | -243 | 32 | 72 | 0 | -1 | 98 | 96 | 97 | 98 | 105
Oc1ccc(-c2n[nH]c(=S)n2-c2ccc3c(c2)OCCO3)c(O)c1 | 99 | 93 | 15* | 10 | 72 | 7 | 0 | 90 | 107 | 94 | 99 | 79 | RGS-Gao=99*
O=C(O)CCCCCN1C(=O)/C(=C\c2ccncc2)SC1=S | 102 | 100 | 205 | 7 | 122 | 11 | / | / | / | / | / | /
CCSc1ccccc1C(=O)NCc1cccnc1 | 94 | 81 | 101 | 25 | 59* | 22 | -1 | 100 | 67* | 90 | 73* | 85 | RGS-Gao=94*
Oc1ccc(N=Nc2n[nH]c(-c3ccccc3)n2)cc1 | 91 | 87 | 14* | 12 | 82 | 7 | 1 | 95 | 56* | 72* | 72* | 35* | RGS-Gao=91*
O=c1ccc2ccc(Oc3ccc([N+](=O)[O-])cc3[N+](=O)[O-])cc2o1 | 98 | 100 | 133 | 6 | 111 | 1 | / | / | / | / | / | /
COc1ccc(NC(=O)NCCCN2CCN(c3ccccc3F)CC2)cc1 | 12* | ? | 8.9* | / | 22* | 0 | 2 | 112 | 114 | 111 | 113 | 104
Cc1ccc2nc(-c3cccnc3)c(Nc3ccccc3C)n2c1 | 98 | 98 | 99 | 70 | 100 | 9 | / | / | / | / | / | /
Cc1cc(C(=O)Nc2nc3c(C)cccc3s2)c(C)o1 | 72 | 79 | 17* | 16 | 68 | 9 | -1 | 101 | 102 | 102 | 104 | 96 | RGS-Gao=72*
CC1CCN(C(=O)c2ccc(N3C(=O)C4CCC(C)CC4C3=O)cc2)CC1 (configuration not stated) | 32* | ? | 45 | / | 67 | 1 | 0 | 101 | 106 | 102 | 102 | 96
Cn1c(-n2c(CCCN3C(=O)c4ccccc4C3=O)nc3ccccc3c2=O)nc2ccccc21 | 180*[activator] | 116 | 725 | 255* | 118 | 42 | -1 | 103 | 107 | 103 | 103 | 105
CC1=NN(C(=O)CCc2ccc3c(c2)OCO3)C(O)(C(F)(F)F)C1 (configuration not stated) | 99 | 100 | 102 | 18 | 100 | 9 | / | / | / | / | / | /
CN(Cc1ccccc1)c1ncc(C=O)s1 | 106 | 102 | 104 | 11 | 103 | 2 | / | / | / | / | / | /
CC(C)N(CC(N)=O)C(=O)c1sc2cc(F)ccc2c1Cl | 97 | 92 | 91 | 9 | 95 | 18 | / | / | / | / | / | /
